Assay [1] concerns the target T1, Tyrosine-protein kinase ITK/TSK (Homo sapiens) (UniProt Q08881).
T1 sequence (whole entry): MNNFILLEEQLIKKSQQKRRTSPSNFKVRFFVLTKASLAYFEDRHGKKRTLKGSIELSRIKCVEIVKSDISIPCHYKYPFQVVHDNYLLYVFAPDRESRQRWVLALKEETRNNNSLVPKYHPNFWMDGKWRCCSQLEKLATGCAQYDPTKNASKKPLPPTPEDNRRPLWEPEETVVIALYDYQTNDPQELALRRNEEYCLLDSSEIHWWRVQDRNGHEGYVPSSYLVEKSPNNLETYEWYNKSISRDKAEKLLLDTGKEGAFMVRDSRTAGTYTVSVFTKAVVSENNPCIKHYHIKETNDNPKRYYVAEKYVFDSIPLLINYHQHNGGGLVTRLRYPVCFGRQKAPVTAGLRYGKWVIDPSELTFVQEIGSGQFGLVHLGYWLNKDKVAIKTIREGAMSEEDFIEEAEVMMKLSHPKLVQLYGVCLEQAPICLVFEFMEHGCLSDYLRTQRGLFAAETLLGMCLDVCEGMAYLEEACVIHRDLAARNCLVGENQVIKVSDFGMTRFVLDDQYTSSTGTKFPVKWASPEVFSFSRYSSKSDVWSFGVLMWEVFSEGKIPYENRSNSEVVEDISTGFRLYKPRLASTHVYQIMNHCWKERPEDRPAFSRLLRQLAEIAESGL
Particulars: at 10 µM.

The target in assay [2] is Tyrosine-protein kinase JAK2 (Homo sapiens) (UniProt O60674). Particulars: at 1 µM.
The target is the same in assay [3]. The settings on record: at 10 µM.
For assay [4], the target named is T2, Tyrosine-protein kinase JAK3 (Homo sapiens) (UniProt P52333).
T2 sequence (whole entry): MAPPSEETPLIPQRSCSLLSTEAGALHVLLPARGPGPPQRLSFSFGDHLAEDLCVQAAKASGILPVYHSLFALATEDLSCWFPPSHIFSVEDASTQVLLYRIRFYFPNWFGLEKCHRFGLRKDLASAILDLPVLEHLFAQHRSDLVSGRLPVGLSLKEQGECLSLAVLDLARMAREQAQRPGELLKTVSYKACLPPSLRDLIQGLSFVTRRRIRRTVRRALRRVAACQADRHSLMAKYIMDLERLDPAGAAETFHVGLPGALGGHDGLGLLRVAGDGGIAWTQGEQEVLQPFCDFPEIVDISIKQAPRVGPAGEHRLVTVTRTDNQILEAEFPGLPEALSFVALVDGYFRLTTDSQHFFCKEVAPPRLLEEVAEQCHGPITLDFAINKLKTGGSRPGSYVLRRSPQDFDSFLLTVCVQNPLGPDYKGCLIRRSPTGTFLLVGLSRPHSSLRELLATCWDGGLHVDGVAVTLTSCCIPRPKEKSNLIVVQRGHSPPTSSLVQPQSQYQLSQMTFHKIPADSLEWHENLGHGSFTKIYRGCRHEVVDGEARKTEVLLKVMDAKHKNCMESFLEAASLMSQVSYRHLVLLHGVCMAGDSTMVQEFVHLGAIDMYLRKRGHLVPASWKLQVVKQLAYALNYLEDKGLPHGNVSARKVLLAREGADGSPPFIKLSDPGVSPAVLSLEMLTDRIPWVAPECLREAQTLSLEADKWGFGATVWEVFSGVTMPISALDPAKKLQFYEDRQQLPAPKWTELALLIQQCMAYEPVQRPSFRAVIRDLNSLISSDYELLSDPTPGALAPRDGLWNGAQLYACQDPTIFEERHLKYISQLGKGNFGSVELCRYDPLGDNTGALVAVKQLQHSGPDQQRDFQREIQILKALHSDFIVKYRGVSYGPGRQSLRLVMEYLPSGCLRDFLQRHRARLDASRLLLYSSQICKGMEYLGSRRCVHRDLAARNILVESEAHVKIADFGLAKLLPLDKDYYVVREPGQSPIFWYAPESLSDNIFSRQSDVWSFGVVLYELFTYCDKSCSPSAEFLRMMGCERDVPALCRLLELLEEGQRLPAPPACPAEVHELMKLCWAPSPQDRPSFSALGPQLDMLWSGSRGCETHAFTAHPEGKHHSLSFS
The settings on record: at 1 µM.

The target of assay [5] is T2, Tyrosine-protein kinase JAK3 (Homo sapiens). Particulars: at 10 µM.
Assay [6] deals with Mitogen-activated protein kinase 8 (Homo sapiens) (UniProt P45983). Particulars: at 1 µM.
Assay [7] has the same target. Particulars: at 10 µM.
Assay [8] deals with Mitogen-activated protein kinase 9 (Homo sapiens) (UniProt P45984). The settings on record: at 1 µM.
For assay [9] the target is unchanged. The settings on record: at 10 µM.
Assay [10] concerns the target Mitogen-activated protein kinase 10 (Homo sapiens) (UniProt P53779). The settings on record: at 1 µM.

Results on 37 compounds are retold here after ChEMBL document CHEMBL2218924, “A broad activity screen in support of a chemogenomic map for kinase signalling research and drug discovery” (Biochem J, 2013).

Each structure is given as a SMILES string.

Chain of Mitogen-activated protein kinase 9 (Homo sapiens) (P45984 whole entry, looked up): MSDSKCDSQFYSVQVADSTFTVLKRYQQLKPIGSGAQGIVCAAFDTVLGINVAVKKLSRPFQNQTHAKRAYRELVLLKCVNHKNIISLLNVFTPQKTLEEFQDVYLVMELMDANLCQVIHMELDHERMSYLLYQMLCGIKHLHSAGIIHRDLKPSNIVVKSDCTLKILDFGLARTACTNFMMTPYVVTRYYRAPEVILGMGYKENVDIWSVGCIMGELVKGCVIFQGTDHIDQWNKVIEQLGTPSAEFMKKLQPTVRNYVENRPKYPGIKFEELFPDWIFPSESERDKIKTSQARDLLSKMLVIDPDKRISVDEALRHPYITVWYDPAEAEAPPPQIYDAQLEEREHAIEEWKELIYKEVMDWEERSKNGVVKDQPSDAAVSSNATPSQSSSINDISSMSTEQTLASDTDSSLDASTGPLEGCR
Chain of Tyrosine-protein kinase JAK2 (Homo sapiens) (O60674 whole entry): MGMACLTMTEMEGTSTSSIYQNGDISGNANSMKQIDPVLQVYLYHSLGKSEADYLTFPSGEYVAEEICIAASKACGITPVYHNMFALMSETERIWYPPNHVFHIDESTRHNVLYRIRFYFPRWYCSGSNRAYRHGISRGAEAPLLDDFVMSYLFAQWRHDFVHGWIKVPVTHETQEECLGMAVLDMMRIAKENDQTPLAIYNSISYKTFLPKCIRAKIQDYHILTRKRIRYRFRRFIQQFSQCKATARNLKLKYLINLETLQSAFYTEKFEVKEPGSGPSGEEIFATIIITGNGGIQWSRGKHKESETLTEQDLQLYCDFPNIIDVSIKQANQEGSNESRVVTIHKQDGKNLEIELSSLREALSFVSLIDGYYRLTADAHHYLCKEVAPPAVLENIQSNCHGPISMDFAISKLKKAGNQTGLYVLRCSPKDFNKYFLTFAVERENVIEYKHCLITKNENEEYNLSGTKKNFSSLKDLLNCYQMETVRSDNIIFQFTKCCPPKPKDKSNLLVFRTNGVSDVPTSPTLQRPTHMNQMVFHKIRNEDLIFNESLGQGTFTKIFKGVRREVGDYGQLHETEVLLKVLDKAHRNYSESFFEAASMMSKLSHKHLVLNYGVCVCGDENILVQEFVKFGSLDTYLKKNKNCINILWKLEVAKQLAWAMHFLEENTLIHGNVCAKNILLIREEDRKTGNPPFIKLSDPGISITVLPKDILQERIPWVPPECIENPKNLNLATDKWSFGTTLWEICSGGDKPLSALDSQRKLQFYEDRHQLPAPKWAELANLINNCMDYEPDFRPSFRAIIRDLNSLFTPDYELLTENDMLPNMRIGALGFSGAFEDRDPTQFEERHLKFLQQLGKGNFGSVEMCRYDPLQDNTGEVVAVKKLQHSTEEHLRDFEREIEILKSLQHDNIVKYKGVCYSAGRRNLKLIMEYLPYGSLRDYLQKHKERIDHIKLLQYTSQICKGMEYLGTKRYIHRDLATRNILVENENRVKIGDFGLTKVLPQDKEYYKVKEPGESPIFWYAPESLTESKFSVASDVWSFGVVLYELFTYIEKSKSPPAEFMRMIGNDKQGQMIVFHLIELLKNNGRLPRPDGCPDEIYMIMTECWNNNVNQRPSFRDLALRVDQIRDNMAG
Chain of Mitogen-activated protein kinase 8 (Homo sapiens) (P45983 whole entry): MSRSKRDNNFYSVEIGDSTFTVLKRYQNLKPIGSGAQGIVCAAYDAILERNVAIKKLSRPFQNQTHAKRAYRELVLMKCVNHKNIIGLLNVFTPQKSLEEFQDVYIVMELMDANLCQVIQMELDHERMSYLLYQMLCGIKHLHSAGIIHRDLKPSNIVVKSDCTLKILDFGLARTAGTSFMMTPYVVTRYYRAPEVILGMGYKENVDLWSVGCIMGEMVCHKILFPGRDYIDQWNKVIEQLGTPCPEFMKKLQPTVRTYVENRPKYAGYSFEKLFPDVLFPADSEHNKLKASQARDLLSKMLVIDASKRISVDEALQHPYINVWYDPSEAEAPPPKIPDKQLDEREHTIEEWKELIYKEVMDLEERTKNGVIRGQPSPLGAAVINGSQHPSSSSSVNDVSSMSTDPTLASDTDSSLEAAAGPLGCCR
Chain of Mitogen-activated protein kinase 10 (Homo sapiens) (P53779 whole entry): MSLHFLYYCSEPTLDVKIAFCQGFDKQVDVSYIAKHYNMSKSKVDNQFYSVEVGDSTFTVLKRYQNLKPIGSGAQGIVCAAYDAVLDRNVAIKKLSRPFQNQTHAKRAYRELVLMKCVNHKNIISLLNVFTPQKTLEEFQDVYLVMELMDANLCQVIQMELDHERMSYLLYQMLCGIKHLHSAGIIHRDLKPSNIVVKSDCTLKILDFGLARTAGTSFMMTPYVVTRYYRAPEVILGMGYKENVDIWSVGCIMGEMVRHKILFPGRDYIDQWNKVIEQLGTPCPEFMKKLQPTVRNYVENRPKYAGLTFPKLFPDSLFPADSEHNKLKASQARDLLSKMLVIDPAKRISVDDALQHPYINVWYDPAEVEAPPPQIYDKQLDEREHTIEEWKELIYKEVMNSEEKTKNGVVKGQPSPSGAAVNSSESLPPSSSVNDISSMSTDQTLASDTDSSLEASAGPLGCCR

On to `Nc1ncnc2c1c(-c1ccc(Oc3ccccc3)cc1)cn2C1CCCC1`, for which the residual activity came to 4% in assay [1]; 96% in assay [2]; 124% in assay [3]; 91% in [4]; 65% in assay [5]; 100% in [6]. The residual activity in assay [7] is 64%; in [8] it was 104%; in assay [9] it was 92%; in assay [10] it was 77%.
Turning to `Cn1c2ccccc2c2c3c(c4c5ccccc5n(CCC#N)c4c21)CNC3=O`, the residual activity turned out to be 4% in assay [1]; 4% in assay [2]; 3% in assay [3]; 1% in assay [4]; 2% in [5]; 31% in assay [7]. For the same compound, the residual activity in [9] was 73%; in assay [10] it was 7%.
Turning to `CCCCc1c(-c2ccc(OC)cc2)[nH]c2nccnc12`, the residual activity stood at 92% in assay [1]; 71% in assay [2]; 49% in assay [3]; 81% in assay [4]; 86% in assay [5]; 105% in assay [6]. Also, the figures for the residual activity in assay [8], in assay [9] and in assay [10] were 91%, 109% and 48%, respectively.
With `COc1cc2ncnc(Nc3cccc(Cl)c3)c2cc1OC`, the residual activity in [1] was determined as 105%; in [2], 123%; in [3], 86%; in [4], 109%; in [5], 118%; in assay [6], 112%. Further, the residual activity stood at 122% in assay [7] and 73% in [10].
Take `O=c1cc(N2CCOCC2)oc2c1ccc1ccccc12`: the residual activity in assay [1] turned out to be 94%; in assay [4], 100%; in assay [5], 108%; in assay [6], 103%; in assay [7] it was 87%; in assay [8], 110%. In addition, the residual activity in assay [9] stood at 97%.
As for `Fc1ccc(-c2nc3n(c2-c2ccncc2)CCS3)cc1`, the residual activity worked out at 99% in [2]; 100% in [3]; 81% in assay [7]; 73% in [8]; 20% in [9]; 14% in assay [10].
As for `O=c1c(-c2ccc(F)cc2)c(-c2ccncc2)[nH]n1-c1ccc(Cl)cc1`, the residual activity in [8] was 7%; in [9], -10%; in assay [10], -2%.
For `CC(C)N(CCC(=O)c1ccc2ccccc2c1)Cc1ccccc1`, the residual activity in [4] is 78%; in assay [5], 45%; in [7], 57%; in assay [9], 86%; in assay [10] it was 80%.
`O=C1NC(=O)C(c2cn(CCCn3ccnc3)c3ccccc23)=C1Nc1ccccc1`: the residual activity was found to be 103% in assay [2]; 39% in assay [3]; 15% in [4]; 2% in assay [5]; 109% in assay [6]; 79% in [7]. In addition, the residual activity in [8] is 110%; in [9], 80%.
In the case of `O=C1NC(=O)C(c2cn(CCCO)c3ncccc23)=C1c1cnccn1`, the residual activity in [1] was determined as 91%; in [8], 96%; in assay [9], 80%; in assay [10], 89%.
`O=C(c1ccccc1)c1ccc(N2CCOCC2)cc1O`: the residual activity came to 92% in assay [2]; 99% in assay [3]; 91% in assay [4]; 82% in [5]; 116% in [6]; 83% in [10].
On to `O=C1Cc2c([nH]c3ccc(Br)cc23)-c2ccccc2N1`, for which the residual activity is 100% in [2]; 71% in assay [3]; 71% in assay [5]; 95% in assay [6]; 88% in [7]; 87% in assay [8]. Moreover, the residual activity in assay [9] was 97%.
Take `Nc1nccc(-c2c(-c3ccc(F)cc3)ncn2C2CCNCC2)n1`: the residual activity in assay [4] worked out at 120%; in assay [5], 118%; in assay [10], 69%.
On to `COc1ccc(Cl)cc1NC(=O)Nc1cc(C)nc2ccccc12`, for which the residual activity in [2] is 124%; in assay [3], 155%; in assay [5] it was 145%; in assay [10], 85%.
For `Cc1cc(C)c(/C=C2\C(=O)Nc3ccccc32)[nH]1`, the residual activity in assay [8] came out at 102%; in [9] it was 101%.
With `NC(=O)c1ccc(-c2nc(-c3ccc4c(c3)OCCO4)c(-c3ccccn3)[nH]2)cc1`, the residual activity in assay [6] was determined as 117%; in assay [7], 87%.
In the case of `NCCNc1ncc(C(N)=O)c(Nc2cccc(C(F)(F)F)c2)n1`, the residual activity in assay [4] was determined as 116%; in assay [5], 106%; in assay [8] it was 103%; in assay [9] it was 76%; in assay [10], 79%.
For `O=C1Nc2ccc(Cl)cc2/C1=C/c1cc(Cl)c(O)c(Cl)c1`, the residual activity turned out to be 98% in assay [2]; 69% in assay [3]; 75% in [4]; 28% in [5]; 95% in assay [6]; 69% in assay [7]. In [10], the residual activity worked out at 64%.
`COc1ccc(-c2cnc3c(-c4ccsc4)cnn3c2)cc1`: the residual activity amounted to 92% in [5], 100% in assay [8], 100% in assay [9] and 88% in [10].
Take `CCN1/C(=C/C(C)=O)Sc2ccc(OC)cc21`: the residual activity in [10] was found to be 65%.
For `Oc1cccc(-c2nc(N3CCOCC3)c3oc4ncccc4c3n2)c1`, the values for the residual activity in assay [7] and in assay [10] were 77% and 91%, respectively.
Turning to `CC(C)[C@H](CO)Nc1nc(Nc2cc(N)cc(Cl)c2)c2ncn(C(C)C)c2n1`, the residual activity stood at 87% in assay [5] and 82% in assay [10].
For the compound `O=C(Nc1ccc(Cl)cc1)c1ccccc1NCc1ccncc1`, the residual activity in [2] was determined as 129%; in [3], 74%; in assay [6], 120%; in assay [7] it was 129%; in [10], 72%.
Consider `N#C/C(=C1/Nc2ccccc2S1)c1ccnc(NCCc2cccnc2)n1`, for which the residual activity came out at 95% in assay [4], 48% in assay [5], 67% in [6] and 55% in assay [7].
Regarding `CCOc1nc(NC(=O)Cc2cc(OC)ccc2OC)cc(N)c1C#N`, the residual activity in [6] was -16%; in [7], -6%; in [8], -1%; in assay [9], -11%; in [10], -2%.
For the compound `O=C1Cc2c([nH]c3ccc([N+](=O)[O-])cc23)-c2ccccc2N1`, the residual activity was determined as 106% in assay [3]; 101% in assay [4]; 101% in assay [5]; 109% in assay [6]; 104% in assay [8]; 101% in assay [9]. Besides, the residual activity in [10] amounted to 70%.
For `N#Cc1c(NC(=O)c2cccc3ccccc23)sc2c1CCCC2`, the residual activity in assay [3] was 92%; in assay [8] it was 58%; in assay [9], 74%; in [10] it was 8%.
With `O=C1C(Cl)=C(N2C(=O)CCC2=O)C(=O)c2ccccc21`, the residual activity is 100% in [4]; 89% in assay [5]; 96% in assay [6]; 86% in assay [7]; 89% in assay [8]; 102% in assay [9]. Further, the residual activity in [10] was found to be 88%.
Take `COc1cc2nccc(Oc3ccc(NC(=O)Nc4cc(C)on4)c(Cl)c3)c2cc1OC`: the residual activity in [4] came to 100%; in assay [5], 48%; in assay [6], 120%; in assay [7], 109%.
Take `O=C(O)/C=C/c1cc(Br)c(Br)c(Br)c1Br`: the residual activity came out at 87% in [2]; 58% in assay [3]; 102% in [4]; 34% in assay [5]; 108% in [6]; 72% in assay [7]. For the same compound, the residual activity in assay [8] was found to be 100%; in assay [9], 72%; in [10], 99%.
Take `O=C1Nc2ccccc2/C1=C\c1c(Cl)[nH]c2ccccc12`: the residual activity in assay [5] amounted to 85%; in [9], 76%; in assay [10], 83%.
Turning to `O=c1cc(N2CCOCC2)oc2c(-c3ccccc3)cccc12`, the residual activity in [7] was 79%; in [10] it was 70%.
With `O=C(NC(NC(=S)Nc1ccc(F)c([N+](=O)[O-])c1)C(Cl)(Cl)Cl)C(c1ccccc1)c1ccccc1` (stereo unspecified), the results for the residual activity in assay [5], in [7] and in [10] were 78%, 102% and 92%, respectively.
`COc1ccc(CNC(=O)Nc2ncc([N+](=O)[O-])s2)cc1`: the residual activity in [10] was found to be 65%.
Turning to `CN([C@@H](Cc1ccc(OS(=O)(=O)c2cccc3cnccc23)cc1)C(=O)N1CCN(c2ccccc2)CC1)S(=O)(=O)c1cccc2cnccc12`, the residual activity in assay [5] was determined as 83%; in assay [8], 114%; in assay [9], 114%; in assay [10], 76%.
On to `O=C1NC(=O)C(c2c[nH]c3ccccc23)=C1c1c[nH]c2ccccc12`, for which the residual activity was 33% in assay [3]; 43% in assay [4]; 6% in assay [5]; 35% in [7]; 56% in assay [10].
`Nc1n[nH]c2nc3ccccc3nc12`: the residual activity in assay [2] is 98%; in [3], 91%; in [8] it was 100%; in assay [9] it was 84%; in assay [10] it was 80%.
